High-throughput results from PubChem.
Shown are actives, neighbours in structure and some others; about 3.1% of the full set was active somewhere.
p53null 39C kill: selectivity test: cytotoxicity in p53 null cells, nonpermissive temperature. H1299 p53-null (neo) cells, 39C, ATPlite viability, 24 h. Potency, µM (highest dose often 46.1 µM), inactives show at the highest dose activity, negative = cell killing, actives largely listed as cytotoxic. 55,000 compounds, 0.97% hits. AID 904;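 note: potency is the fitted concentration of half-maximal effect; 0% = DMSO only and -100% = full killing by 100 µM tamoxifen; nearly all actives have a fitted effect of over 50% in size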
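Luminescent ATP signal reported cell survival after H1299 lines (neo, p53 null; or p53 A138V) received up to 46 uM compound and 24 hr incubation at 39C.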
mTORC1 inh: reduces mTORC1 signaling in Tsc2 and p53 null MEF cells. 44,000 compounds, 0.78% hits. Potency, µM (titrated, usually from 38.3 µM), for inactives: at the highest dose activity change, negative = inhibition, most hits filed as inhibitors. AID 493208. Tsc2-/- p53-/- MEF, phospho-rpS6 immunofluorescence/PI, 24 h;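 note: potency is the fitted concentration of half-maximal effect; plate controls were DMSO for no effect and rapamycin for full effect; nearly all actives have a fitted effect of over 50% in size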
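Read-out: phospho-S6 Alexa-488 intensity over PI intensity per well, scored as % active cells using thresholds from rapamycin (7.5 nM) and DMSO controls. Tsc2-/-, p53-/- MEFs exposed to compound for 24 h; PI cell count recorded as viability.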
p53null 32C tox: p53 null cell cytotoxicity, permissive temperature. H1299-neo p53 null cells, ATP luminescence, 24 h, 32C. Potency, µM (highest dose often 46.1 µM), inactives show at the top dose activity change, negative = cytotoxicity, most hits filed as cytotoxic. 55,000 compounds, 0.62% hits. AID 903;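 note: potency is the fitted concentration of half-maximal effect; 0% = DMSO only and -100% = full killing by 100 µM tamoxifen; nearly all actives have a fitted effect of over 55% in size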
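We seeded p53-null H1299-neo cells, incubated them overnight at 37C, and added compounds across a range up to 46 uM. After 24 hours at 32C, ATP reagent was applied for 20 min at room temperature and luminescence recorded.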
SKOV3 invasion: inhibitors of ovarian cancer cell adhesion and invasion in omental model | AID 1963576 | Potency, µM (top dose mostly 45.8 µM), inactives show at the top dose activity change, negative = inhibition, most hits filed as inhibitors | 46,000 compounds, 0.1% hits | SKOV3ip1-GFP adhesion/invasion on 3D omental model, fluorescence;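 note: potency is the fitted concentration of half-maximal effect; plate controls were DMSO wells for no effect and tomatine positive control wells for full effect; nearly all actives have a fitted effect of over 65% in size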
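A 3D layer of primary human omental fibroblasts, mesothelial cells, fibronectin and collagen I, grown 48 hr, received SKOV3ip1-GFP cells in serum-free medium plus compounds at 0.36-46 umol/L. After 2 hr RT and 16 hr 37 C, fixed adherent GFP cells were counted; normalized to DMSO and tomatine.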
PMP22 txn prim: modulates PMP22 transcription in S16 Schwann cells. S16 Pmp22-F2sN Schwann cells, FLuc/NLuc coincidence luminescence, 24 h. Potency, µM (doses to about 57.5 µM), inactives show at the top dose activity change, negative = inhibition, usual class: inhibitors. 43,000 compounds, 2% hits. AID 1508649; active = clear falling dose curves in both reporters; inconclusive = both reporters move, but less clearly or upward; inactive = either reporter flat; the % is the NLuc reporter signal; note: potency is the fitted concentration of half-maximal effect; % is set by controls: 0 for no effect and ±100 for the full control effect
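Schwann cells carrying the coincidence reporter were exposed to library compounds for 24 h at 37C, then lysed and read for FLuc and, after quenching, NLuc luminescence on a CCD imager.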
S16 viability: cytotoxicity in S16 Pmp22-F2sN Schwann cells. S16 Pmp22-F2sN Schwann cells viability, CellTiter-Glo, 24 h. Potency, µM (titrated, usually from 57.5 µM), for inactives: at the highest dose activity change, negative = cytotoxicity, hits mostly cytotoxic. 43,000 compounds, 0.48% hits; note: potency is the fitted concentration of half-maximal effect; % is set by controls: 0 for no effect and ±100 for the full control effect; nearly all actives have a fitted effect of over 65% in size
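Used to flag compounds lowering reporter output through toxicity, this quantitative HTS measures ATP-based CellTiter-Glo luminescence in S16 Pmp22-F2sN Schwann cells after 24 h compound exposure at 37C.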
NLuc saturating: counter-screen for PMP22 expression modulators: NanoLuc inhibition, saturating substrate. shares compounds with PMP22 txn prim. Secreted NLuc enzyme (filtered S16 cell medium), Nano-Glo luminescence. Potency, µM (doses to about 57.5 µM), for inactives: at the highest dose activity change, negative = inhibition, actives largely listed as inhibitors. 690 compounds, 4% hits. AID 1508638; note: potency is the fitted concentration of half-maximal effect; % is set by controls: 0 for no effect and ±100 for the full control effect
NLuc Km counter: counter-screen for PMP22 expression modulators: NanoLuc inhibition at Km; shares compounds with PMP22 txn prim; secreted NLuc enzyme, coelenterazine luminescence, Km conditions; Potency, µM (doses to about 57.5 µM), for the others: at the highest dose activity change, negative = inhibition, most hits filed as inhibitors; 690 compounds, 5% hits; AID 1508639; note: potency is the fitted concentration of half-maximal effect; % is set by controls: 0 for no effect and ±100 for the full control effect
FLuc ctr PMP22: firefly luciferase enzyme inhibition artifact for PMP22 screen. Potency, µM (series often up to 57.5 µM), without a hit: at the top dose activity, negative = inhibition, hits mostly inhibitors. shares compounds with PMP22 txn prim. AID 1508640. 690 tested, under 10 active. purified P. pyralis FLuc, luminescence, 10 min; note: % of control where 0% means no effect
Target sequence (P08659 whole entry, looked up): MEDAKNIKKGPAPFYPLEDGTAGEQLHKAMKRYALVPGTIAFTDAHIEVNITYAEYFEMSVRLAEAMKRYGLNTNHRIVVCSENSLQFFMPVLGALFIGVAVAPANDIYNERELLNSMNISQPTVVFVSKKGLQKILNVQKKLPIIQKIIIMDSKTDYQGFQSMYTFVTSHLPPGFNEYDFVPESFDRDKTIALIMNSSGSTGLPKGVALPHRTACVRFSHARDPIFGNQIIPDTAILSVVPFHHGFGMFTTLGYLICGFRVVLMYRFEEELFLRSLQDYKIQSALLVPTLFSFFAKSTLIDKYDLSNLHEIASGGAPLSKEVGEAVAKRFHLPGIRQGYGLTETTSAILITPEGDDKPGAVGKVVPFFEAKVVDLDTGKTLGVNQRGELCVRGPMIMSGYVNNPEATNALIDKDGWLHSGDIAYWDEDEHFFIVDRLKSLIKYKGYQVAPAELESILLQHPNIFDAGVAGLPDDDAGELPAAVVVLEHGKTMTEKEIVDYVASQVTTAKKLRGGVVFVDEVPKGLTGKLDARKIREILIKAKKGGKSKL
S16 viab conf: confirmation of cytotoxicity in S16 Pmp22-F2sN Schwann cells (luciferase reporters placed in the Pmp22 gene); shares compounds with PMP22 txn prim; S16 Schwann cells viability, CellTiter-Glo ATP luminescence, 24 h; Potency, µM (series often up to 57.5 µM), inactives show at the highest dose activity change, negative = viability loss, usual class: cytotoxic; 690 compounds, 7% hits; AID 1508641; note: potency is the fitted concentration of half-maximal effect; % is set by controls: 0 for no effect and ±100 for the full control effect
PMP22 txn conf: confirmation of modulators of PMP22 gene transcription in S16 cells | 690 compounds, 22% hits | S16 Schwann cells Pmp22-F2sN, dual luciferase, 24 h | shares compounds with PMP22 txn prim | Potency, µM (highest dose often 57.5 µM), for inactives: at the top dose activity change, negative = inhibition, actives largely listed as inhibitors; active = clear falling dose curves in both reporters; inconclusive = both reporters move, but less clearly or upward; inactive = either reporter flat; the % is the FLuc reporter signal; note: potency is the fitted concentration of half-maximal effect
PMP22 HiBiT cnf: rat PMP22 protein level modulation, confirmatory | Potency, µM (series often up to 27.9 µM), for inactives: at the highest dose activity change, negative = inhibition, most hits filed as inhibitors | S16 Schwann cells Pmp22-HiBiT, luminescence, 48 h | 95 tested, under 10 active | shares compounds with PMP22 txn prim | AID 1508647
Target sequence (P25094 whole entry, looked up): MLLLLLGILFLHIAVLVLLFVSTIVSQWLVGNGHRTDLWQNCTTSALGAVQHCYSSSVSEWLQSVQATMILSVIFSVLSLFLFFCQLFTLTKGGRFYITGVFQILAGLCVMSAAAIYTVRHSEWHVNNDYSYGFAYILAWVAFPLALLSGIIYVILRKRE
The depositor's hits bear a star; i = inactive; u = inconclusive; x = no result shown; [ ] = another dose, or the depositor's remark. Unless noted, calls come from the whole dose curve; as a rule, active = well fitted curve in the direction sought with a large enough effect; inconclusive = small, poorly fitted or top-dose-only effect, or another doubt; inactive = no such curve, though single readings can be large; an effect the other way counts as inactive or inconclusive.

SMILES	p53null 39C kill	mTORC1 inh	p53null 32C tox	SKOV3 invasion	PMP22 txn prim	S16 viability	NLuc saturating	NLuc Km counter	FLuc ctr PMP22	S16 viab conf	PMP22 txn conf	others
Cc1cc(C)c(NS(=O)(=O)c2cc(-c3cnc(C4CC4)o3)ccc2C)c(C)c1	-6%	30%	1%	u	-6%	3%	x	x	x	x	x
CCOC(=O)COc1ccc(C)cc1C(=O)c1ccn2nc(-c3ccc(F)cc3)cc2n1	x	-2%	x	i	18µM*	24%	-10%	u	6%	11%	u
O=C(Nc1cccc(Cl)c1)c1cnc[nH]1	-26%	16%	-6%[9.22 µM]	i	7%	12%	x	x	x	x	x
O=C(CCS(=O)(=O)c1ccc(Br)s1)Nc1cc(C(F)(F)F)cc(C(F)(F)F)c1	u	-29%	5%	u	20µM*	u	0%	-14%	-4%	u	u
Cc1cc(C)c(NC(=O)Cn2c(=O)n(Cc3ccco3)c(=O)c3ccc(C(=O)NC4CCCC4)cc32)c(C)c1	-4%	-7%	1%	-7%	5µM*	14%	-13%	8%	-17%	22µM*	12µM*	PMP22 HiBiT cnf=17%
COC(=O)CS(=O)(=O)c1nc2ccccc2nc1N1CCCCC1	32%	u	13%	4%	11µM*	u	u	u	-10%	29%	9.9µM*	PMP22 HiBiT cnf=u
CCc1cccc(C)c1NC(=O)c1nc2ccccc2nc1N1CCCCC1	-9%	-8%	8%	-5%	u	0%	-5%	u	2%	9%	-27%
Cc1ccc(-c2cn3nc(N4CCCC(C(=O)NCc5ccc(F)cc5)C4)sc3n2)cc1 (stereo unspecified)	-7%	-6%	-10%	-5%	u	13%	x	x	x	x	x
Cc1cc(C=c2sc3nc4ccccc4n3c2=O)c(C)n1-c1ccccc1	x	x	x	-27%	x	x	x	x	x	x	x
Cc1ccc(S(=O)(=O)N2CCN(Cc3noc(CCC(=O)N4CCCCC4)n3)CC2)c(C)c1	-9%	-11%	-4%	-4%	u	-22%	0%	3%	3%	-13%	-16%
Cc1cccc(C)c1Nc1c(-c2ccsc2)nc2ccccn12	u	-12%	36%	-7%	9.5µM*	u	u	22µM*	2%	1%	u
O=c1[nH]c(-c2ccc(C(F)(F)F)cc2)nc2c1CSCC2	x	x	x	-16%	x	x	x	x	x	x	x
O=C(O)C(=O)Nc1cccc(C2=NN=N[N]2)c1	x	x	x	-6%	x	x	x	x	x	x	x
Cc1ccc(OCC(=O)Nc2ccc3nc(SCC(=O)N4CCc5ccccc54)sc3c2)cc1	-11%	0%	-3%	-5%	2.4µM*	0%	-3%	-2%	-8%	-11%	7.3µM*	PMP22 HiBiT cnf=u
COc1cc(C(C)C)c(Oc2cnc(NC(CO)CO)nc2N)cc1I	x	x	x	-8%	x	x	x	x	x	x	x
CCNC(=O)CCCC=CC[C@@H]1[C@H](C=CC(O)CCc2ccccc2)[C@@H](O)C[C@@H]1O (stereo partly specified)	x	x	x	2%	x	x	x	x	x	x	x
COCCOc1nc(-c2ccc(Cl)c(Cl)c2)n(-c2ccc(NC(=O)CCl)cc2)n1	x	x	x	20%	x	x	x	x	x	x	x
Cc1ccnc(NC(c2cccc(O)c2)c2ccc3ccc(C)nc3c2O)c1 (stereo unspecified)	-7%	u	-8%	-3%	u	-2%	x	x	x	x	x
CC(=O)Nc1ccc2nc(-c3cc(C)ccc3C)[nH]c2c1	-7%	-5%	-14%	-18%	-27%	u	x	x	x	x	x
Cc1c(C(=O)Nc2ccc(F)cc2)oc2ccc(S(=O)(=O)N3CCCCCC3)cc12	24%	-5%	6%	-16%	15µM*	-28%	-10%	-19%	1%	-8%	-35%
OC[C@H]1O[C@@H](n2cnc3c2NC=NC[C@@H]3O)C[C@H]1O	x	x	x	5%	x	x	x	x	x	x	x
O=C(CSc1nc(=O)n(Cc2ccncc2)c2c1CCC2)Nc1cccc(F)c1	30%	-18%	4%	-1%	u	6%	x	x	x	x	x
CCCN(CCC)CCCNC(=O)c1cc2c(=O)oc3ccc(C)cc3c2s1	-4%	-14%	2%	23%	u	u	-7%	-1%	-7%	u	u
Cc1c(C(=O)OC2CCC(C)CC2)[nH]c2c1C(=O)CC(c1ccccc1Cl)C2 (stereo unspecified)	38%	u	29%	i	10µM*	-28%	u	-5%	6%	10%	-23%
CCN1CCN(CCCNC(=O)c2ccc3c(c2)sc2nc(-c4ccc(C)cc4)cn23)CC1	-19%	9%	-3%	i	9.5µM*	u	15µM*	u	6.9µM*	19µM*	17µM*
Cc1[nH]c2ccccc2c1C1(O)C(=O)N(Cc2ccccc2)c2ccc(Cl)cc21 (stereo unspecified)	u	u	28%	-16%	16µM*	10%	-14%	u	4%	u	u
Nc1nc(-c2nn(Cc3ccccc3F)c3ncccc23)nc(N)c1N1CCOCC1	x	x	x	-8%	x	x	x	x	x	x	x
